For orientation: inhibition means the relative decrease from the control value, in per cent.

Calls of active or inactive are those of the source.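 Rule for the calls: active = inhibition above 50% of specific binding or functional response at a panel target; inactive = the rest.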

This experiment can be described thus: off-target binding across receptor panel, profiling panel, selectivity assay for E-cadherin project, biochemical, Ricerca panel, radioligand binding (AID 651826). The settings on record: Ricerca radioligand binding/enzyme panel, % inhibition, at 10 µM, stronger effect = higher value.

Regarding `O=C(NCCCNC(=O)c1ccc[nH]c1=O)c1cc(-c2ccccc2)on1`, the inhibition was 74% (active). For the same molecule, the inhibition (measured here: 5-HT1A binding) is -4%. Further, the inhibition (measured here: GABAA muscimol site binding) amounted to 20%. In addition, for the setting “measured here: adenosine A1 binding”, the inhibition amounted to 71%. The inhibition (measured here: cannabinoid CB1 binding) is -23%. The inhibition (measured here: dopamine D3 binding) stood at 18%. The inhibition (measured here: dopamine transporter binding) came to 31%. Further, the inhibition (measured here: hERG channel binding) came out at 13%. The inhibition (measured here: mu opioid binding) is -5%. The inhibition (measured here: muscarinic M1 binding) was 9%. Moreover, the inhibition (measured here: norepinephrine transporter binding) was 13%. Moreover, for the setting “measured here: serotonin transporter binding”, the inhibition came out at 10%. Besides, under “measured here: sigma1 receptor binding”, the inhibition amounted to 47%.
